Source: PubChem BioAssay (NCATS)
Inconclusive results are not listed. The source made the active and inactive calls. Unless noted, calls follow the shape of the dose curve; as a rule, active = well fitted curve in either direction with a large enough effect (not every such curve was filed as active); inconclusive = small, poorly fitted or top-dose-only effect, or another doubt; inactive = flat fitted curve, though single readings scatter.

Assays:
[1] = AP1 Signaling Pathway (AID 357); settings: ME-180 AP-1-bla reporter, EGF-induced, beta-lactamase ratio, 5 h; at 17.2 µM (top of the series) unless noted;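 also: ME-180 reporter cells stimulated with EGF at its EC50 level; % is scaled to controls: 0 for no effect and ±100 for the full control effect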
Method in brief: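 A ratiometric CCF4 readout (405 nm excitation; 460 and 530 nm emission) quantified AP-1-driven beta-lactamase in ME-180 cells after 5 h with compound and EC50 EGF; AC50 values were derived for activators and inhibitors.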

[2] = NFAT Signaling Pathway (AID 444); settings: Jurkat NFAT-bla M1, carbachol, beta-lactamase ratio, 5 h; at 17.2 µM (top of the series) unless noted;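 also: carbachol stimulus at about its EC50 of 1 µM final; % is scaled to controls: 0 for no effect and ±100 for the full control effect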
Method in brief: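 Read-out: CCF4 FRET ratio (460 nm/530 nm) after 1 h RT dye loading, used for %activity and AC50 from titration series. Cells: Jurkat NFAT-β-lactamase/M1 line, treated with compound plus 1 uM carbachol for 5 h, 37 °C.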

[3] = Stat Signaling Pathway (AID 446);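 also: ME-180 cervical cancer cells given 40 pM IL-6 alongside compound; SIE-controlled beta-lactamase reporter measured as 460/530 nm FRET emission ratio; % is scaled to controls: 0 for no effect and ±100 for the full control effect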
Method in brief: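 Reporter line: ME-180 cervical carcinoma, SIE-beta-lactamase. Treatment: compound with 40 pM IL-6, 5 hrs, 37 C, in low-serum OPTI-MEM with 10 mM HEPES pH 7.3. Detection: 460/530 nm fluorescence.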

[4] = target: Glucocorticoid receptor (Homo sapiens) (UniProt P04150); assay: GR-GFP Redistribution (AID 450;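 active = compounds whose dose series gives a full or clear partial fitted curve of increased nuclear translocation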; also: potency is read from the fitted curve at half-maximal effect); settings: U2OS GR-GFP nuclear translocation, laser cytometry, 2 h
Sequence of Glucocorticoid receptor (Homo sapiens) (P04150 whole entry, looked up, the tested form may be a part): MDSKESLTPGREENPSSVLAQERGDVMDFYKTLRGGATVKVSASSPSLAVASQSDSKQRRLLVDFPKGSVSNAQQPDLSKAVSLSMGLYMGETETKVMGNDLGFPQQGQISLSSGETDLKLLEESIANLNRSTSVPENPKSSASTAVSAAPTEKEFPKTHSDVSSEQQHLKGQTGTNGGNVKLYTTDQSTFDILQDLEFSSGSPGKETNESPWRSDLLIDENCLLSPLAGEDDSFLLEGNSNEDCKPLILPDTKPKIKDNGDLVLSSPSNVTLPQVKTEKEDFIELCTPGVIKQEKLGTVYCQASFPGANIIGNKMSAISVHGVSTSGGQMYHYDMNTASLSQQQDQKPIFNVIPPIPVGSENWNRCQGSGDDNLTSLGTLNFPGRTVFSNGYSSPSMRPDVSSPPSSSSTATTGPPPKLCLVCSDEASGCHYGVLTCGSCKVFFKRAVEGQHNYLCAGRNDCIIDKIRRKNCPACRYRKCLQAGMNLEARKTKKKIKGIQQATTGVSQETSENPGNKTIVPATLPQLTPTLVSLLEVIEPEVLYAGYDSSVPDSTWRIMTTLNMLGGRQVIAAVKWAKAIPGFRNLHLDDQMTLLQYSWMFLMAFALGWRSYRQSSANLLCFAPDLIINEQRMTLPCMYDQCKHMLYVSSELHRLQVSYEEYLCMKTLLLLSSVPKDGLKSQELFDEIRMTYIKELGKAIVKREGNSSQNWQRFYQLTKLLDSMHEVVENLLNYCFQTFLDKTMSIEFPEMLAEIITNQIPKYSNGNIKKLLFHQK

[5] = target: Glucocorticoid receptor (Homo sapiens) (UniProt P04150); assay: GR-EFC Redistribution (AID 451; calls by dose curve; also: potency is read from the fitted curve at half-maximal effect); settings: CHO-K1 GR-EFC translocation, beta-gal luminescence, 2 h
Method in brief: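 Translocation of GR-ED fusion to nuclear EA restores b-gal, read by luminescence after 1 h room-temperature detection. Engineered CHO-K1 biosensor cells, 1,000/well, exposed 2 h at 37 C to titrations up to 46 uM final.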

[6] = target: Mitogen-activated protein kinase 10 (Mus musculus) (UniProt Q61831); assay: JNK3 AlphaScreen Assay (AID 530);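 also: kinase came from lysate of stimulated human HepG2 cells; signal reports phosphorylation of biotinylated GST-cJun 1-79 at Ser73 with 10 µM ATP; % is scaled to controls: 0 for no effect and ±100 for the full control effect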
Method in brief: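 Room-temperature AlphaScreen kinase assay; pre-activated HepG2 lysate as JNK3 source, biotin-GST-cJun(1-79) substrate, 10 uM ATP, compound 15 min preincubation.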

COc1ccc(C(=O)CN2CCOCC2)cc1F
inactive: activity change, negative = inhibition [1] 1.47% | activity change, negative = inhibition [2] 3.56% | outcome [3] | Potency [4] > 20.6 µM

O=c1[nH]c(=O)n(-c2cccc3ccccc23)c(O)c1C=NCCCn1ccnc1
inactive: activity change, negative = inhibition [1] 14.5% | activity change, negative = inhibition [2] -7.5% | outcome [3] | Potency [4] > 20.6 µM

Cc1ccc2c(c1)[C@@H]1CN(C)CC[C@@H]1N2C(=O)Nc1cccc(C(F)(F)F)c1
inactive: activity change, negative = inhibition [1] 28.8% | activity change, negative = inhibition [2] -12.5% | outcome [3] | Potency [4] > 20.6 µM

CN1C[C@@H](CNC(=O)OCc2ccccc2)C[C@H]2c3cccc4c3c(cn4C)C[C@@H]21
inactive: activity change, negative = inhibition [1] 29.6% [at 38 µM] | activity change, negative = inhibition [2] 0.446% [at 38 µM] | outcome [3] | Potency [4] > 46 µM | Potency [5] > 46 µM | outcome [6]

CCCCC1(CN2CCCC2=O)C(=O)NC(=O)NC1=O
inactive: activity change, negative = inhibition [1] 7.49% | activity change, negative = inhibition [2] -2.56% | outcome [3] | Potency [4] > 20.6 µM

CC(=O)[C@@]1(O)CC[C@H]2[C@@H]3CC=C4C[C@@H](O)CC[C@]4(C)[C@H]3CC[C@@]21C
inactive: activity change, negative = inhibition [1] 0.531% | activity change, negative = inhibition [2] 10.8% | outcome [3] | Potency [4] > 20.6 µM
